Assay outcomes from PubChem.
D2 PAM-1: positively modulates the human D2 dopamine receptor allosterically; AID 485347; HEK293 T-REx D2, calcium flux, EC20 dopamine potentiation; potentiation, % at 10 µM; 340,000 compounds, 0.34% hits; P14416;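 active = potentiation over 3 SD above the plate norm, cut at about 30% in these data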; also: 0% is about no effect
Target sequence (P14416 whole entry, looked up): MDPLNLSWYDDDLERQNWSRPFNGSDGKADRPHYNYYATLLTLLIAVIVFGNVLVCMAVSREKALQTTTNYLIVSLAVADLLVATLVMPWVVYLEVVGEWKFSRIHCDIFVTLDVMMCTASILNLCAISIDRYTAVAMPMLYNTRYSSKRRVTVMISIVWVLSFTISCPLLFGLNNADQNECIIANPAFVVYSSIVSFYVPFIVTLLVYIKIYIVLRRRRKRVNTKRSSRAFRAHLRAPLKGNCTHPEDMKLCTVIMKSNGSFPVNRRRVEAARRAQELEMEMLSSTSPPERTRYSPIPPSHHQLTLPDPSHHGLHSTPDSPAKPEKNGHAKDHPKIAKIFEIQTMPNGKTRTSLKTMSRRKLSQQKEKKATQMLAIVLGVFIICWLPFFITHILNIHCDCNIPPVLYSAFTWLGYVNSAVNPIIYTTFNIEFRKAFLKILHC
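Calcium flux readout, no-wash dye, 1 read/s. Inducible HEK293 Trex D2 line, overnight 30 C. Compound alone 180 s (agonist flags), then EC20 dopamine, another 180 s to score potentiation.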
D2 antagonist: D2 dopamine receptor (human) antagonism; inhibition, % at 10 µM; HEK293 TREx D2 cells, calcium flux, dopamine EC80; 340,000 compounds, 2% hits; in the data active = inhibition above about 30%; inactive = below that, where a call was filed; also: 0% is about no effect
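Measurement of antagonist activity uses fluorescent calcium dye in inducible HEK293 T-REx D2 cells: 10 s baseline, compound addition with 180 s read, EC80 dopamine addition with a further 180 s read.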
D2 PAM-2: human D2 receptor positive allosteric modulation | P14416 | DiscoveRx D2 beta-arrestin cells, luminescence, 90 min; 100% = 57 uM dopamine signal | potentiation, % (no concentration beside the values) | 360,000 compounds, 0.23% hits | AID 624464; in the data active = potentiation above about 50%; inconclusive = mostly about 30% to 49%
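PathHunter beta-arrestin assay in DiscoveRx D2 cells. Compounds were added with an EC20 of dopamine (50 nM final) for 90 min at 37 deg C. Luminescence was read 1 h after detection reagent, with 57 uM dopamine as the EC100 control.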
D2 ag-1: agonists of human D2 dopamine receptor | activation, % at 2 µM | HEK293 T-REx D2 cells, calcium flux agonist mode | 340,000 compounds, 0.53% hits | AID 485358;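 active = activation over 3 SD above normal in the single-dose calcium agonist read, cut at about 30% in these data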; also: 0% is about no effect
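In this primary screen, compounds producing a positive calcium signal within 180 s of addition to tetracycline-induced, force-coupled HEK293 Trex D2 cells are flagged; cells are dye-loaded with a no-wash calcium kit beforehand.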
D2 ag-2: activates the human D2 dopamine receptor; AID 624465; 360,000 compounds, 0.084% hits; DiscoveRx PathHunter D2 beta-arrestin, luminescence, 90 min; 100% = 57 uM dopamine signal; activation, % (test concentration not listed); P14416; in the data active = activation above about 40%; inconclusive = between about 15% and that limit
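DiscoveRx PathHunter D2 beta-arrestin cells (2,100/well) attached overnight, then compound-stimulated 90 min at 37 C in HBSS/10 mM HEPES/0.1% Tween-20 buffer; beta-galactosidase complementation read by luminescence after 1 h at ambient temperature. Dopamine 57 uM final (EC100) as control.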
D3 ag: activates human D3 dopamine receptor beta-arrestin recruitment | shares compounds with D2 ag-1 | Potency, µM (doses to about 76.9 µM), for the others: at the highest dose activation, usual class: activators | DiscoveRx D3 beta-arrestin cells, luminescence, 90 min | 2,300 compounds, 4% hits;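 also: potency is read from the fitted curve at half-maximal effect; 100% = dopamine control response; nearly all actives have a fitted effect of over 70% in size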
D2 ag-3: D2 receptor agonism, beta-arrestin counterscreen; Potency, µM (top dose mostly 76.9 µM), for the others: at the top dose activation, hits mostly activators; 2,300 compounds, 5.9% hits; DiscoveRx PathHunter D2 beta-arrestin, luminescence, 90 min; response scale: percent relative to full dopamine signal; AID 720507; shares compounds with D2 ag-1; also: potency is read from the fitted curve at half-maximal effect; % of control where 0% means no effect; nearly all actives have a fitted effect of over 70% in size
* hit, by the source's call; ? = inconclusive; nt = no result shown. Only some compounds are listed: those with a hit (about 2.4% of all), similar ones and a draw of the others. Unless noted, calls follow the shape of the dose curve; as a rule, active = well fitted activation curve with a large enough effect; inconclusive = small, poorly fitted or top-dose-only effect; inactive = flat fitted curve, though single readings scatter.

SMILES | D2 PAM-1 | D2 antagonist | D2 PAM-2 | D2 ag-1 | D2 ag-2 | D3 ag | D2 ag-3
COc1cccc2c1cc1c(=O)n(CC(=O)N3CCCCCC3)nc(C)n12 | -12 | 11 | 8 | 43* | 14 | ? | ?
CC1=NN(C(N)=S)C(=O)C1N=Nc1ccccc1C(=O)O (configuration not stated) | nt | nt | -5 | nt | -1 | 1% | -3%
CC(C)(C)C1CCC(OCC(O)CN2CCN(c3ccccc3)CC2)CC1 (configuration not stated) | -34 | 74* | 3 | 68* | ? | 0.35µM* | ?
Cc1ccc(-c2nc3cc(Cl)ccc3o2)cc1NC(=O)c1cc2ccccc2o1 | 1 | nt | nt | -1 | nt | nt | nt
COc1ccc(OC)c(NC(=O)c2cc3c(=O)oc4ccccc4c3s2)c1 | -1 | nt | nt | 1 | nt | nt | nt
CC1CCN(S(=O)(=O)c2ccc(NC(=O)CN3CCN(c4ccccc4)CC3)cc2)CC1 | -29 | 59* | 9 | 45* | ? | 2.2µM* | ?
CN1CCc2c(sc(NC(=O)Cc3ccccc3)c2C#N)C1 | -23 | 70* | 14 | 78* | 5 | 13% | ?
O=[N+]([O-])c1cccnc1N1CCN(Cc2ccc3c(c2)OCO3)CC1 | -25 | 92* | 10 | 89* | 44* | -5% | ?
O=C(NC1CCSc2ccccc21)c1ccccc1Br (configuration not stated) | -3 | -1 | -17 | 0 | -3 | nt | nt
O=C(NCCS(=O)(=O)N1CCN(c2ccccc2)CC1)C1CC(=O)N(c2ccccc2)C1 (configuration not stated) | 13 | -2 | -3 | 0 | 0 | -5% | -1%
COc1ccccc1N1CCN(CC(C)N(C(=O)C2CCCCC2)c2ccccn2)CC1 (configuration not stated) | -23 | 82* | -13 | 40* | -1 | -21% | -2%
Cc1sc2ncn(CC(=O)Nc3ccc(F)cc3F)c(=O)c2c1S(=O)(=O)N1CCC(C)CC1 | -6 | nt | nt | 0 | nt | nt | nt
O=C(c1ccccc1)C1CN(Cc2ccccc2)CCC1(O)c1ccccc1 (configuration not stated) | -14 | 45* | -11 | 65* | 2 | -8% | 4%
CC(=O)Nc1ccc(S(=O)(=O)NCCC(=O)NCCOc2ccccc2)cc1 | -10 | -3 | -3 | 15 | 5 | -3% | 12%
COc1cc(C#Cc2c(-c3cncn3C)n(C)c3ccc(-c4cnc(OC)nc4)cc23)cc(OC)c1 | 9 | 7 | -20 | -1 | 3 | -3% | -3%
CCOC(=O)c1nnc2c(-c3ccc(Cl)cc3)c(C)nn2c1N | 16 | nt | nt | 1 | nt | nt | nt
CC(=O)c1cc2c(C)c(C(=O)c3ccccc3)oc2cc1O | -10 | -9 | -27 | 36* | -3 | 1% | -2%
Cc1cc(C)cc(NC(=O)CSc2nc(=O)n3cc(C)ccc3n2)c1 | -9 | 4 | 4 | 0 | -3 | nt | nt
COc1cccc(OCC(O)CN2CCN(c3ccccn3)CC2)c1 (configuration not stated) | -27 | 91* | 21 | 73* | ? | ? | 3.5µM*
COc1cccc(NC(=O)CN(C)C(=O)C(Sc2ccccc2)c2ccccc2)c1 (configuration not stated) | -13 | 0 | -13 | 0 | -4 | -4% | 0%
Cc1nnc(N/N=C/c2c(Cl)cccc2Cl)n1N | -4 | 4 | 14 | 0 | 4 | nt | nt
Cc1cc(OCC(O)CN2CCc3ccccc3C2)cc(C(C)C)c1 (configuration not stated) | 14 | -5 | -38 | -1 | ? | nt | nt
CC(OC(=O)Cn1cnc2c1c(=O)n(C)c(=O)n2C)C(=O)NC1(C#N)CCCCC1 (configuration not stated) | 14 | -1 | -28 | 1 | 0 | nt | nt
CCOC(=O)C1CCN(Cc2cn(C)nc2-c2ccc(Oc3ccccc3)cc2)CC1 | -8 | 20 | -5 | 18 | 5 | -12% | 9%
O=C(c1ccccc1)N1N=C(C(F)(F)F)CC1(O)c1ccc(F)cc1 (configuration not stated) | 8 | -27 | -4 | 0 | -3 | -12% | -1%
SMILES | D2 PAM-1 | D2 antagonist | D2 PAM-2 | D2 ag-1 | D2 ag-2 | D3 ag | D2 ag-3
O=C(OCCN1C(=O)c2cccc3c(N4CCOCC4)ccc(c23)C1=O)c1ccccc1Cl | -6 | nt | 10 | nt | 7 | ? | ?
O=C(CC1NCCN(Cc2ccccc2)C1=O)Nc1ccc(Cl)cc1 (configuration not stated) | 1 | -4 | -6 | -2 | -4 | nt | nt
COc1cccc(CN2CCN(C3CCN(c4cccc(C)c4C)CC3)CC2CCO)c1 (configuration not stated) | -9 | 73* | 15 | 71* | ? | ? | ?
COc1cccc(C(=O)N2CCN(c3ccccn3)CC2)c1 | -18 | nt | -4 | nt | ? | ? | 26%
COC(=O)[C@H](Cc1ccccc1)NS(=O)(=O)N[C@@H](Cc1ccccc1)C(=O)OC | -9 | -8 | -4 | 5 | -2 | -6% | -1%
O=C(O)CNC(=O)c1ccc(NC(=O)/C(=C/c2cccc([N+](=O)[O-])c2)NC(=O)c2ccco2)cc1 | -23 | 16 | -5 | 47* | -5 | -4% | -5%
CC(=O)N1CCc2cc(C(=O)CN3CCN(c4ccccn4)CC3)ccc21 | -29 | 93* | 24 | 87* | ? | 1.6µM* | 1.1µM*
COCCCn1c(SCC(=O)NC2CCS(=O)(=O)C2)nnc1-c1ccc(Cl)cc1 (configuration not stated) | 4 | -6 | -1 | 0 | -4 | -3% | -2%
CC(=O)Nc1ccc(/C=N/NC(=O)CCN2CCN(c3ccccc3)CC2)cc1 | -20 | 51* | 3 | 79* | 9 | ? | 27%
O=C(NCC1CCCO1)/C(=C\c1cccc([N+](=O)[O-])c1)NC(=O)c1ccccc1 (configuration not stated) | -2 | 10 | -3 | 0 | -3 | -10% | -5%
COc1ccc(N2CCN(C(=O)CCCNC(=O)Cn3cnc4sc(C)c(C)c4c3=O)CC2)cc1 | -22 | -4 | -8 | 44* | -4 | -1% | 6%
CCN(CC)CCNC(=O)c1cc(-c2ccc(Br)s2)nc2ccccc12 | -10 | -29 | -18 | 1 | 1 | nt | nt
COC(=O)c1ccc(NC(=O)CN2CCN(c3ccccc3)CC2)cc1 | -22 | 95* | 13 | 71* | ? | -3% | ?
C1=CC2CC1CC2CN1CCN(c2ccccc2)CC1 (configuration not stated) | -28 | 77* | ? | 76* | ? | 7% | ?
CCOc1cc(CNC(=O)C(NS(=O)(=O)c2cccs2)C(C)C)cc(OCC)c1OCC (configuration not stated) | 17 | nt | nt | 1 | nt | nt | nt
O=C(CN1CCN(Cc2ccccc2)CC1)NCCNc1ccc([N+](=O)[O-])cn1 | 6 | -8 | -2 | 1 | -4 | nt | nt
Cc1cc(C)cc(NC(=O)c2cc(C)nc3c2c(C)nn3-c2ccccc2)c1 | -9 | nt | nt | 0 | nt | nt | nt
